Data reported in PubChem BioAssay (NCATS).
Several values for one entry are separate records, joined by “and”; a condition that tells them apart may be missing. Equal entries are not always repeated. Results filed as inconclusive are left out. A call without a number means that no potency is given here. More than one record can exist for a structure, and the calls need not agree. A number with no mark means an inactive call. Activity calls are given as the source filed them. Calls follow the shape of the dose curve; as a rule, active = well fitted inhibition curve with a large enough effect; inconclusive = small, poorly fitted or top-dose-only effect; inactive = flat fitted curve, though single readings scatter.

What was measured:
[1] = system: P93_24; assay: qHTS profiling for inhibitors of Plasmodium falciparum proliferation (AID 504749); conditions: P. falciparum in erythrocytes, SYBR Green DNA, 72 h; series mostly up to 28.7 µM
Method in brief: (§1)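 Quantitative HTS: compounds pinned into medium, infected erythrocytes added (0.3% parasitemia, 2.5% hematocrit), 72 h culture at 37 C under 5% CO2. Saponin/Triton lysis with SYBR Green I, overnight RT, then fluorescence read.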

[2] = system: P94_40; assay: as above; conditions: P. falciparum in erythrocytes, SYBR Green DNA, 72 h; series mostly up to 28.7 µM
Method in brief: as §1

[3] = system: SC27B; assay: as above; conditions: P. falciparum in erythrocytes, SYBR Green DNA, 72 h; series mostly up to 28.7 µM
Method in brief: as §1

[4] = system: TAB109; assay: as above; conditions: P. falciparum in erythrocytes, SYBR Green DNA, 72 h; series mostly up to 28.7 µM
Method in brief: as §1

[5] = system: TAB113; assay: as above; conditions: P. falciparum in erythrocytes, SYBR Green DNA, 72 h; series mostly up to 28.7 µM
Method in brief: as §1

[6] = system: TAB165; assay: as above; conditions: P. falciparum in erythrocytes, SYBR Green DNA, 72 h; series mostly up to 28.7 µM
Method in brief: as §1

[7] = system: W2; assay: as above; conditions: P. falciparum in erythrocytes, SYBR Green DNA, 72 h; series mostly up to 28.7 µM
Method in brief: as §1

[8] = system: CRL-7250; assay: Cytotoxic Profiling of Annotated Libraries Using Quantitative High-Throughput Screening (AID 1296008); conditions: Five cell lines viability, CellTiter-Glo ATP luminescence, 48-72 h; max response: stronger effect = lower value
Method in brief: (§2)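 Compounds were pin-transferred onto cells and incubated 48 or 72 hr at 37 degree Celsius, 95% humidity. CellTiter-Glo was added, plates sat 10 min at room temperature, then ATP-coupled luminescence was imaged as the viability read-out.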

[9] = system: HaCat; assay: as above; conditions: Five cell lines viability, CellTiter-Glo ATP luminescence, 48-72 h; max response: stronger effect = lower value
Method in brief: as §2

[10] = system: NIH3T3; assay: as above; conditions: Five cell lines viability, CellTiter-Glo ATP luminescence, 48-72 h; max response: stronger effect = lower value
Method in brief: as §2

[11] = system: HACAT; assay: qHTS assay to identify novel small-molecules to repurpose for Merkel cell carcinoma treatment (AID 1296009); conditions: MCC and control cell lines, CellTiter-Glo viability, 72 h; series mostly up to 44.8 µM
Method in brief: (§3)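 Viability readout: ATP luminescence (CellTiter-Glo) after 72 hr drug exposure at 37 degree celsius. Dose-response format was 8 points for NPC and 11 points for MIPE; data normalized to in-plate controls.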

[12] = system: MCC-13; assay: as above; conditions: MCC and control cell lines, CellTiter-Glo viability, 72 h; series mostly up to 46 µM
Method in brief: as §3

[13] = system: PAD; assay: qHTS profiling for inhibitors of Plasmodium falciparum proliferation (AID 504749); conditions: P. falciparum in erythrocytes, SYBR Green DNA, 72 h; series mostly up to 28.7 µM
Method in brief: as §1

[14] = system: PC15; assay: as above; conditions: P. falciparum in erythrocytes, SYBR Green DNA, 72 h; series mostly up to 28.7 µM
Method in brief: as §1

[15] = system: PC26; assay: as above; conditions: P. falciparum in erythrocytes, SYBR Green DNA, 72 h; series mostly up to 28.7 µM
Method in brief: as §1

[16] = system: PC49; assay: as above; conditions: P. falciparum in erythrocytes, SYBR Green DNA, 72 h; series mostly up to 28.7 µM
Method in brief: as §1

[17] = system: KB-3-1; assay: Cytotoxic Profiling of Annotated Libraries Using Quantitative High-Throughput Screening (AID 1296008); conditions: Five cell lines viability, CellTiter-Glo ATP luminescence, 48-72 h; max response: stronger effect = lower value
Method in brief: as §2

[18] = system: HEK293; assay: as above; conditions: Five cell lines viability, CellTiter-Glo ATP luminescence, 48-72 h; max response: stronger effect = lower value
Method in brief: as §2

[19] = system: MCC-26; assay: qHTS assay to identify novel small-molecules to repurpose for Merkel cell carcinoma treatment (AID 1296009); conditions: MCC and control cell lines, CellTiter-Glo viability, 72 h; series mostly up to 46 µM
Method in brief: as §3
Also: nearly all actives have a fitted effect of over 60% in size.
Potency is read from the fitted curve at half-maximal effect.

O=C(c1ccc(OCCN2CCCCC2)cc1)c1c(-c2ccc(O)cc2)sc2cc(O)ccc12
Potency [1]: 8.91 µM (active)
Potency [2]: 7.94 µM (active)
Potency [3]: 8.91 µM (active)
Potency [4]: 7.94 µM (active)
Potency [5]: 5.01 µM (active)
Potency [6]: 2.82 µM (active)
Potency [7]: 3.01 µM (active)
outcome [8]: inactive
Potency [9]: 16.8 µM (active)
outcome [9]: inactive
Potency [10]: 18.8 µM (active)
max response [10]: -12.5%
outcome [11]: inactive
Potency [12]: inactive

CC(C)C(=O)Nc1ccc([N+](=O)[O-])c(C(F)(F)F)c1
Potency [1]: inactive
Potency [2]: inactive
Potency [13]: inactive
Potency [14]: inactive
Potency [15]: inactive
Potency [16]: inactive
Potency [3]: inactive
Potency [4]: inactive
Potency [5]: inactive
Potency [6]: inactive
Potency [7]: inactive
max response [8]: -19.8%
outcome [9]: inactive
max response [17]: -17.3% and -13.1%
max response [10]: -15.1%
outcome [10]: inactive
outcome [11]: inactive
Potency [12]: inactive

COc1nc(C)nc(Cl)c1NC1=NCCN1
Potency [2]: inactive
Potency [13]: inactive
Potency [14]: inactive
Potency [15]: inactive
Potency [16]: inactive
Potency [3]: inactive
Potency [4]: inactive
Potency [5]: inactive
Potency [6]: inactive
Potency [7]: inactive
max response [8]: -8.35%
max response [18]: -5.08% and -4.05%
outcome [9]: inactive
max response [10]: -2.5% and 2.31%
outcome [11]: inactive
Potency [12]: inactive

CC(C(=O)O)c1cccc(C(=O)c2ccccc2)c1 (configuration not stated)
outcome [11]: inactive
Potency [12]: inactive

COc1cc2nc(N3CCN(C(=O)c4ccco4)CC3)nc(N)c2cc1OC
max response [9]: -3.1%
max response [10]: -23.2%
Potency [12]: inactive

CN1CCN2c3ccccc3Cc3ccccc3C2C1 (configuration not stated)
Potency [1]: inactive
Potency [2]: inactive
Potency [13]: inactive
Potency [14]: inactive
Potency [15]: inactive
Potency [16]: inactive
Potency [3]: inactive
Potency [4]: inactive
Potency [5]: inactive
Potency [6]: inactive

CN1CCC(=C2c3ccccc3CC(=O)c3sccc32)CC1
Potency [14]: inactive
Potency [16]: inactive
Potency [7]: 1.2 µM (active)
max response [8]: 4.7% and -3.04%
max response [9]: 0.22%
outcome [9]: inactive
max response [17]: -4.06%
max response [10]: -5.39%
outcome [10]: inactive
outcome [11]: inactive
Potency [12]: inactive
Potency [19]: inactive

CCOC(=O)c1ncn2c1CN(C)C(=O)c1cc(F)ccc1-2
Potency [1]: inactive
Potency [2]: inactive
Potency [13]: inactive
Potency [14]: inactive
Potency [15]: inactive
Potency [16]: inactive
Potency [3]: inactive
Potency [4]: inactive
Potency [5]: inactive
Potency [6]: inactive
Potency [7]: inactive

OCCN(CCO)c1nc(N2CCCCC2)c2nc(N(CCO)CCO)nc(N3CCCCC3)c2n1
outcome [11]: inactive
Potency [12]: inactive
Potency [19]: inactive

CNCCCC12CCC(c3ccccc31)c1ccccc12
Potency [13]: inactive
Potency [16]: inactive
Potency [3]: inactive
Potency [4]: inactive
Potency [5]: inactive
Potency [7]: 6.01 µM (active)
Potency [18]: 11.9 µM (active) and 16.6 µM (active)
max response [9]: -20.8% and 4.86%
Potency [12]: inactive

CN(C)CCCN1c2ccccc2CCc2ccc(Cl)cc21
Potency [3]: inactive
Potency [7]: 1.9 µM (active)
max response [8]: -24.3%
Potency [18]: 13.2 µM (active) and 8.41 µM (active)
outcome [9]: inactive
max response [10]: -22.1%
outcome [11]: inactive
Potency [12]: inactive
Potency [19]: inactive

OCCN1CCN(CCCN2c3ccccc3Sc3ccc(C(F)(F)F)cc32)CC1
Potency [1]: 6.31 µM (active)
Potency [2]: 11.2 µM (active)
Potency [13]: 7.94 µM (active)
Potency [14]: 11.2 µM (active)
Potency [15]: 6.75 µM (active)
Potency [3]: 8.91 µM (active)
Potency [4]: 7.08 µM (active)
Potency [5]: 8.91 µM (active)
Potency [6]: 12.6 µM (active)
Potency [7]: 1.51 µM (active)
max response [8]: 1.65%
max response [9]: -28.3% and -6.1%
Potency [17]: 20.6 µM (active)
Potency [10]: 13.2 µM (active)
Potency [12]: inactive

Cn1c(=O)c2c(ncn2C)n(C)c1=O
Potency [1]: inactive
Potency [2]: inactive
Potency [13]: inactive
Potency [14]: inactive
Potency [15]: inactive
Potency [16]: inactive
Potency [3]: inactive
Potency [4]: inactive
Potency [5]: inactive
Potency [6]: inactive
Potency [7]: inactive
max response [8]: 0.692% and -3.54%
max response [18]: -13.2% and 0.976%
max response [9]: 1.8% and -12.8%
max response [10]: -9.99% and -2.17%
Potency [12]: inactive

COc1cc2nc(N3CCN(C(=O)C4COc5ccccc5O4)CC3)nc(N)c2cc1OC (configuration not stated)
max response [9]: -6.13%
outcome [9]: inactive
max response [17]: 19.6% and -6.62%
max response [10]: -16.5%
outcome [10]: inactive
outcome [11]: inactive
Potency [12]: inactive
Potency [19]: inactive

COc1cc2c(c(OC)c1OC)-c1ccc(OC)c(=O)cc1[C@@H](NC(C)=O)CC2
Potency [1]: inactive
Potency [2]: inactive
Potency [13]: inactive
Potency [14]: inactive
Potency [15]: inactive
Potency [16]: inactive
Potency [3]: inactive
Potency [4]: inactive
Potency [5]: inactive
Potency [6]: inactive
Potency [18]: 18.8 nM (active)
max response [18]: -105%
max response [9]: -4.55% and -18.6%
Potency [17]: 23.1 nM (active) and 1 nM (active)
max response [10]: -60%
Potency [12]: 0.0118 µM (active)
